# Experimental data: PubChem BioAssay (EPA / NIEHS)
# Results filed as inconclusive are left out. Calls of active or inactive are those of the source. How the source made its calls: active means hit-call score of the fitted dose curve at least 0.9, where 1 is the maximum; inconclusive means response in the unintended direction; inactive means score below 0.9.
# Columns and labels:
# [1] = biological target: Estrogen receptor (Homo sapiens) (UniProt P03372); assay: NVS_NR_hER: NovaScreen (NVS) Nuclear Receptor Binding Assay for human Estrogen Receptor (ER) (AID 2283348)
# Chain of Estrogen receptor (Homo sapiens) (P03372 whole entry, looked up, the tested form may be a part): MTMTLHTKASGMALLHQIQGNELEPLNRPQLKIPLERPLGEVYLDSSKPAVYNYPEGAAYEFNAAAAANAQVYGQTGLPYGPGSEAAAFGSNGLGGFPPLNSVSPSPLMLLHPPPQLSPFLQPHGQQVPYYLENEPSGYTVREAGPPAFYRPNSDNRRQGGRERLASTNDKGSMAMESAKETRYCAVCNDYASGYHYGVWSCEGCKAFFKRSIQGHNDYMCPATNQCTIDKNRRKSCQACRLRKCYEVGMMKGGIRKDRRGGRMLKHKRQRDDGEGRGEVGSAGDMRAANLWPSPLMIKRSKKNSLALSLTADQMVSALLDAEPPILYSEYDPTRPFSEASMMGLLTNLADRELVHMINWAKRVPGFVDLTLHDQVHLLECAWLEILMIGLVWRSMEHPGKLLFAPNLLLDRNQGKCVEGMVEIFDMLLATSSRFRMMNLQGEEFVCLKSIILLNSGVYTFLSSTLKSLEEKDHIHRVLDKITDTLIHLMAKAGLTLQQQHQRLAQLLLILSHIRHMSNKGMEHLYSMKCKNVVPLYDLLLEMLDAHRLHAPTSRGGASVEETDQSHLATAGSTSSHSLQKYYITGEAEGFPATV
# How it was run: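 Radiodetection of ligand displacement in a lysate-based, cell-free format using MCF7 extracts, read at 18 hours. Duplicate 25 uM primary testing, then concentration series for actives.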
# [2] = biological target: bovine Estrogen Receptor (ER), ESR1 (gene 407238) (UniProt P49884); assay: NVS_NR_bER: NovaScreen (NVS) Nuclear Receptor Binding Assay for bovine Estrogen Receptor (ER) (AID 2283345);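 further: actives lower the bound radioligand count which means they displace the ER ligand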
# Chain of bovine Estrogen Receptor (ER), ESR1 (gene 407238) (P49884 whole entry, looked up): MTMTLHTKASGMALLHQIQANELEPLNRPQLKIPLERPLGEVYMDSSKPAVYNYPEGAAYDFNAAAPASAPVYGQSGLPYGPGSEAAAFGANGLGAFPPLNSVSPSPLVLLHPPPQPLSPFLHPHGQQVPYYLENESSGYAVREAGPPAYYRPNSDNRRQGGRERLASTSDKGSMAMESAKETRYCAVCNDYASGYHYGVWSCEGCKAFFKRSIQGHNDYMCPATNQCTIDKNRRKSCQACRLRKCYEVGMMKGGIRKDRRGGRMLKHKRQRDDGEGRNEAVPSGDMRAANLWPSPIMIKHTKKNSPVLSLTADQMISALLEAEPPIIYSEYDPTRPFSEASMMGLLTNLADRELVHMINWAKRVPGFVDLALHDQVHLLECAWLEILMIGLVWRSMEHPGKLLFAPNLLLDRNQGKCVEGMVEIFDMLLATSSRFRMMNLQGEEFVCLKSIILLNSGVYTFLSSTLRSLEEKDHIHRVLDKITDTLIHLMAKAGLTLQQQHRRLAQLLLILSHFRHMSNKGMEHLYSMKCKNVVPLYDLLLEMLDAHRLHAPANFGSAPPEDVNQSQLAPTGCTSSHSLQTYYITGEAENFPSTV
# How it was run: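 Scintillation counting of displaced radioligand gave the readout; bovine uterine membrane extract supplied the receptor. Measured 18 h post-dose, normalized to DMSO baseline. Single 25 uM duplicate screen preceded concentration-response follow-up.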
# [3] = biological target: Estrogen receptor (Homo sapiens) (UniProt P03372); assay: OT_ER_ERaERa_1440: Odyssey Thera (OT) 24-hour HEK293T Protein-Complementation Assay for Estrogen Receptor-alpha/-alpha Homodimer (AID 2283349);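 further: hits raise fluorescence above DMSO for agonists and antagonists alike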
# How it was run: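 Stably transfected HEK293T; ERα LBD homodimer PCA. 24 h dosing, fluorescence intensity read, gain-of-signal vs DMSO.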
# [4] = biological target: Estrogen receptor (Homo sapiens) (UniProt P03372); assay: OT_ER_ERaERa_0480: Odyssey Thera (OT) 8-hour HEK293T Protein-Complementation Assay for Estrogen Receptor-alpha/-alpha Homodimer (AID 2283351);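 further: rise in fluorescence from reassembled reporter fragments on ERα LBD homodimer in nucleus or whole cell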
# How it was run: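 HEK293T cells stably expressing a PCA pair of ER alpha LBD (residues 310-547) were dosed for 8 hours. The gain in fluorescence intensity, nuclear for agonists and whole-cell for antagonists, was measured by laser scanning cytometry against DMSO vehicle.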
# [5] = biological target: T1, Estrogen receptor (Homo sapiens) + Estrogen receptor beta (Homo sapiens) (UniProt P03372+Q92731); assay: OT_ER_ERaERb_0480: Odyssey Thera (OT) 8-hour HEK293T Protein-Complementation Assay for Estrogen Receptor-alpha/-beta Heterodimer (AID 2283352)
# T1 sequence (P03372 whole entry, looked up, the tested form may be a part): as the sequence (P03372 whole entry, looked up, the tested form may be a part) above
# T1 sequence (Q92731 whole entry, looked up, the tested form may be a part): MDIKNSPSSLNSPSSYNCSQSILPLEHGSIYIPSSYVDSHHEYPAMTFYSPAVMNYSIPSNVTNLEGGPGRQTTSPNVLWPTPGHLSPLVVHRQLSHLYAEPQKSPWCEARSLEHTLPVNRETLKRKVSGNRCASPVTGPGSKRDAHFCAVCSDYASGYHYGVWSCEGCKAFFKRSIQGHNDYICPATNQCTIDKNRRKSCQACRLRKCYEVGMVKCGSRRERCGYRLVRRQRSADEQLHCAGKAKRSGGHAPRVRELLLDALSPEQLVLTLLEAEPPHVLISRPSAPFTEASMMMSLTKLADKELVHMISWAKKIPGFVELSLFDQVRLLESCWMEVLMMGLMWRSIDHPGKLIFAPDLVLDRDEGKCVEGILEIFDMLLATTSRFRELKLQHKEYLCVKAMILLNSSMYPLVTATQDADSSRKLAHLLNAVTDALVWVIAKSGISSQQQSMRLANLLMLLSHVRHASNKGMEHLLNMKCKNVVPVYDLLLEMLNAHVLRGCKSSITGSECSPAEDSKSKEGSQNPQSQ
# How it was run: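 Increase in mean fluorescence intensity, measured by laser scanning plate cytometry, reported ER-alpha/ER-beta LBD complementation in HEK293T cells after 8 h chemical exposure. DMSO served as baseline; basal signal is low, punctate and cytoplasmic.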
# [6] = biological target: T1, Estrogen receptor (Homo sapiens) + Estrogen receptor beta (Homo sapiens); assay: OT_ER_ERaERb_1440: Odyssey Thera (OT) 24-hour HEK293T Protein-Complementation Assay for Estrogen Receptor-alpha/-beta Homodimer (AID 2283356);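 further: heteromer of ER alpha and ER beta binding domains; hits raise reporter fluorescence and both agonists and antagonists give an increase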
# How it was run: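 Heterodimerisation of ERα (aa 310-547) and ERβ (aa 263-489) ligand binding domains was tracked as fluorescence gain in stably transfected HEK293T cells following 24 h dosing, normalised to DMSO controls.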
# [7] = biological target: Glucocorticoid receptor (Homo sapiens) (UniProt P04150); assay: NVS_NR_hGR: NovaScreen (NVS) Nuclear Receptor Binding Assay for human Glucocorticoid Receptor (GR) (AID 2283363);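 on AC50: activity is loss of specific radioligand binding signal relative to DMSO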
# Chain of Glucocorticoid receptor (Homo sapiens) (P04150 whole entry, looked up): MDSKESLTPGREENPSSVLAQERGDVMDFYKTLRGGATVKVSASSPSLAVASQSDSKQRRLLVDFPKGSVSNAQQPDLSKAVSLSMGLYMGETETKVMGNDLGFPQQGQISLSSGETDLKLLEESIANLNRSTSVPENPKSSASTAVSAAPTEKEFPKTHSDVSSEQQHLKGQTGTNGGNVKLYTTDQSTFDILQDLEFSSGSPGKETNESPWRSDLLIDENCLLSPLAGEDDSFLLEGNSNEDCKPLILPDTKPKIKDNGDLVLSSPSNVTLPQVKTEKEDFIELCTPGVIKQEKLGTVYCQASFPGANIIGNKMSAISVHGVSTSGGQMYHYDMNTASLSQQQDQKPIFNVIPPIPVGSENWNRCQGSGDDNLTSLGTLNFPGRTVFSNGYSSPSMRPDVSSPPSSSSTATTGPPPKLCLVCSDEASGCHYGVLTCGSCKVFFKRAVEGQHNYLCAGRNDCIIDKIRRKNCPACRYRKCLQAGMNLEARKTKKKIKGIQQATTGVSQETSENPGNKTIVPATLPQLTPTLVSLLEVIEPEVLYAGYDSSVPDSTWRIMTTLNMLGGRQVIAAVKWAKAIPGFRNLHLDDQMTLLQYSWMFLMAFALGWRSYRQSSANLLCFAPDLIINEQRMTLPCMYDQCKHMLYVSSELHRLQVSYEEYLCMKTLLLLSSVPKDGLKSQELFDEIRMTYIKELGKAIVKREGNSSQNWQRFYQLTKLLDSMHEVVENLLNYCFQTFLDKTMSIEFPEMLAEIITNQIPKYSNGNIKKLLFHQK
# How it was run: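 Single-readout cell-free binding: radioligand plus extracted receptor, 16-hour dosing, filter radiodetection; 25 uM duplicate primary, concentration series secondary.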
# [8] = biological target: Androgen Receptor/SRC-1 Co-activator, AR (gene 367) (UniProt P10275); assay: OT_AR_ARSRC1_0960: Odyssey Thera (OT) 16-hour HEK293T Protein-Complementation Assay for Androgen Receptor/SRC-1 Co-activator (AID 2283353);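 further: actives raise the signal above DMSO so potency reflects increased AR and SRC-1 complex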
# Chain of Androgen Receptor/SRC-1 Co-activator, AR (gene 367) (P10275 whole entry, looked up): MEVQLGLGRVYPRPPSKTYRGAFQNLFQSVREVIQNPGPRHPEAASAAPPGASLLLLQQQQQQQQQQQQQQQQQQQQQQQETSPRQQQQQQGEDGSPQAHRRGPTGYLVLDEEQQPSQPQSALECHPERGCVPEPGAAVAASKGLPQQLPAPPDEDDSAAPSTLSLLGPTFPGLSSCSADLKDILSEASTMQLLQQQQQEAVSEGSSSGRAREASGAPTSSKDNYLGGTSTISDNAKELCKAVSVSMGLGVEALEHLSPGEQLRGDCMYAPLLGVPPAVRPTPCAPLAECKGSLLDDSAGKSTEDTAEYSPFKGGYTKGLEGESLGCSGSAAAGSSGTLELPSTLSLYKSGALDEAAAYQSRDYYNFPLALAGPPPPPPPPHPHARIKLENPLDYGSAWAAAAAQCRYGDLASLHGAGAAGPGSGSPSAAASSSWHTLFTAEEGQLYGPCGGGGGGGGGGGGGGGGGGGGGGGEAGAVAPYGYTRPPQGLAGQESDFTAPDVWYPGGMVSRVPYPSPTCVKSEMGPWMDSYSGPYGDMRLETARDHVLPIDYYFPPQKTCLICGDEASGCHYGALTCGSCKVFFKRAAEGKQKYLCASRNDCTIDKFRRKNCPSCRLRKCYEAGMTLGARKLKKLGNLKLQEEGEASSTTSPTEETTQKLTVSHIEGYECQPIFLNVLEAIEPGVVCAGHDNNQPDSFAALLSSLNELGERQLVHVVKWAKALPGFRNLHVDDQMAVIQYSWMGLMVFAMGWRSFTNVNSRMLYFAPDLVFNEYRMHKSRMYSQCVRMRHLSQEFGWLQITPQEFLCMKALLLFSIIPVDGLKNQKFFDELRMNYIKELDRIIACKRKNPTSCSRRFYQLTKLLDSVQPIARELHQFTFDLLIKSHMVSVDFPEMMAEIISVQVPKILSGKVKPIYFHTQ
# How it was run: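 Endpoint is gain-of-signal N/C fluorescence ratio in the 488 nm channel versus DMSO, from at least 400 cells per image, measured 16 h post-dosing. Cells: HEK293T stably carrying split-Venus AR/SRC-1 complementation constructs.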
# [9] = biological target: human Constitutive Androstane Receptor (CAR), NR1I3 (gene 9970) (UniProt Q14994); assay: NVS_NR_hCAR_Antagonist: NovaScreen (NVS) Nuclear Receptor Binding Assay for human Constitutive Androstane Receptor Antagonism (CAR) (AID 2283344)
# Chain of human Constitutive Androstane Receptor (CAR), NR1I3 (gene 9970) (Q14994 whole entry, looked up): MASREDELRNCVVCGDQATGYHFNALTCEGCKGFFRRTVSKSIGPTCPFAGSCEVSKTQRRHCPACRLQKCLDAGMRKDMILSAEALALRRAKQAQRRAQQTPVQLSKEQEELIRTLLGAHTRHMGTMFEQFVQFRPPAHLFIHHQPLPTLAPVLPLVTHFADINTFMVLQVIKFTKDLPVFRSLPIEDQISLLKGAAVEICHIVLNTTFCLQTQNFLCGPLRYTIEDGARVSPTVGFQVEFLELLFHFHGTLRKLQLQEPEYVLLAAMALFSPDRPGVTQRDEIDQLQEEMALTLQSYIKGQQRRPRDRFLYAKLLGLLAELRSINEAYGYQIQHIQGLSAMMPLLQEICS
# How it was run: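 Single 25 uM duplicate primary screen, with concentration-series follow-up on actives. Cell-free binding format run in antagonist mode, TR-FRET signal taken 1 h post-dose; activity is signal loss relative to DMSO.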
# [10] = biological target: Retinoic acid receptor alpha (Homo sapiens) (UniProt P10276); assay: NVS_NR_hRAR_Antagonist: NovaScreen (NVS) Nuclear Receptor Binding Assay for human Retinoic Acid Alpha Receptor Antagonism (RAR) (AID 2283358)
# Chain of Retinoic acid receptor alpha (Homo sapiens) (P10276 whole entry, looked up): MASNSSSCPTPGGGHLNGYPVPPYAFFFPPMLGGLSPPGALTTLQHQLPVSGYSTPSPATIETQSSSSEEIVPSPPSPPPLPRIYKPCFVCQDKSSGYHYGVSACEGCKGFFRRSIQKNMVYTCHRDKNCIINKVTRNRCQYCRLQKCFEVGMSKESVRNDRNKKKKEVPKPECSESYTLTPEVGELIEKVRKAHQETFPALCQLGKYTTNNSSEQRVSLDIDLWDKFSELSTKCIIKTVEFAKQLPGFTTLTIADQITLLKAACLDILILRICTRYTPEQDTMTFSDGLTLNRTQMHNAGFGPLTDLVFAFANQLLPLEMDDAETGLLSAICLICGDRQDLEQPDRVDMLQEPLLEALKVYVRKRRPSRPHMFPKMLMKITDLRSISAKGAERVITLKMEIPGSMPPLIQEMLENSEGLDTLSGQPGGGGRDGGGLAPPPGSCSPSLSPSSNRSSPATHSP
# How it was run: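 Chemicals were first tested in duplicate at 25 uM, then actives in concentration series, in a cell-free TR-FRET antagonist binding format. Measurements were taken 2 hours after dosing and loss of signal was evaluated against DMSO controls.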
# [11] = biological target: Retinoic acid receptor alpha (Homo sapiens) (UniProt P10276); assay: NVS_NR_hRARa_Agonist: NovaScreen (NVS) Nuclear Receptor Binding Assay for human Retinoic Acid Alpha Receptor Agonism (RAR) (AID 2283361)
# How it was run: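 Compounds screened at 25 uM, duplicate, then in concentration series if active. Detection: TR-FRET gain of signal versus DMSO after 2 h with cell-free extracted RARα.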
# [12] = biological target: Bile acid receptor (Homo sapiens) (UniProt Q96RI1); assay: NVS_NR_hFXR_Antagonist: NovaScreen (NVS) Nuclear Receptor Binding Assay for human Farnesoid X Receptor Antagonism (FXR) (AID 2283350)
# Chain of Bile acid receptor (Homo sapiens) (Q96RI1 whole entry, looked up): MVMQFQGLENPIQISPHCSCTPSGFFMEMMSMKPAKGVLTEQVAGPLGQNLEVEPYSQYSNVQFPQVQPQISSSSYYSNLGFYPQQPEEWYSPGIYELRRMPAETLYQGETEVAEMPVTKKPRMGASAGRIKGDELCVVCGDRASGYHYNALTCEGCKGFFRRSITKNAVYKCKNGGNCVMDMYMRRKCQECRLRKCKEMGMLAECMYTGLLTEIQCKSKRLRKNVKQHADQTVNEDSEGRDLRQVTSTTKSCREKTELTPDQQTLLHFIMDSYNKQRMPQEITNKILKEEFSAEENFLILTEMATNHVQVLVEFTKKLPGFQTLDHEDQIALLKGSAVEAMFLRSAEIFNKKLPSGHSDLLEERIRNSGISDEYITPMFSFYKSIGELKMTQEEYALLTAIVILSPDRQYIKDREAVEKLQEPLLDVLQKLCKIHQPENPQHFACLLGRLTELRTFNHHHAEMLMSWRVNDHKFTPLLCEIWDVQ
# How it was run: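 Antagonist-format time-resolved FRET binding assay with extracted human receptor protein, read 1 hour after compound addition. Compounds first screened at 25 uM in duplicate, then actives tested in concentration series, with loss of signal relative to DMSO.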
# [13] = biological target: rat Mineralocorticoid Receptor (MR), Nr3c2 (gene 25672) (UniProt P22199); assay: NVS_NR_rMR: NovaScreen (NVS) Nuclear Receptor Binding Assay for rat Mineralocorticoid Receptor (MR) (AID 2283355)
# How it was run: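 Single-concentration duplicate screen (25 uM) of radioligand binding in adrenalectomized rat brain supernatant; scintillation detection 24 h after dosing. Positive and negative controls ran on each plate, and confirmed actives went to concentration-response.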
compound,measurement,setting,value
O=C(NC(=O)c1c(F)cccc1F)Nc1cc(Cl)c(Oc2ncc(C(F)(F)F)cc2Cl)c(Cl)c1,outcome,[1],inactive
Cc1cc(SCc2sc(-c3ccc(C(F)(F)F)c(F)c3)nc2C)ccc1OCC(=O)O,outcome,[2],inactive
same,outcome,[1],inactive
CC(O)(CS(=O)(=O)c1ccc(F)cc1)C(=O)Nc1ccc(C#N)c(C(F)(F)F)c1 (centres undefined),outcome,[2],inactive
same,outcome,[3],inactive
same,outcome,[4],inactive
same,outcome,[5],inactive
same,AC50,[6],5.63 µM (active)
same,outcome,[7],inactive
OC(c1ccc(Cl)cc1)(c1ccc(Cl)cc1)c1cccnc1,outcome,[1],inactive
O=[N+]([O-])c1ccc(Cl)c([N+](=O)[O-])c1,outcome,[2],inactive
same,outcome,[1],inactive
same,outcome,[4],inactive
same,AC50,[8],9.86 µM (active)
same,AC50,[7],4.52 µM (active)
CC(C)(C1CCC(O)CC1)C1CCC(O)CC1 (centres undefined),outcome,[2],inactive
Nc1ccc(Br)cc1,outcome,[1],inactive
O=S(=O)(Oc1ccc(Cl)cc1)c1ccc(Cl)cc1,outcome,[1],inactive
O=[N+]([O-])c1c2ccccc2cc2ccccc12,outcome,[1],inactive
CCCCCCCCCCCCBr,outcome,[1],inactive
C=CC(=O)[O][Sn]([CH2]CCC)([CH2]CCC)[CH2]CCC,outcome,[2],inactive
same,outcome,[1],inactive
O=C(Nc1ccc(Br)cc1)c1cc(Br)cc(Br)c1O,outcome,[1],inactive
Oc1c(Br)cc(Br)cc1Br,outcome,[2],inactive
same,outcome,[3],inactive
same,outcome,[4],inactive
same,outcome,[5],inactive
same,outcome,[6],inactive
O=C(Cl)OCCOCCOC(=O)Cl,outcome,[1],inactive
OCC(c1ccc(Cl)cc1)c1ccc(Cl)cc1,outcome,[2],inactive
c1csc(-c2ccc(-c3cccs3)s2)c1,outcome,[1],inactive
O=c1[nH]c2ccccc2n1C1CCN(CCCC(c2ccc(F)cc2)c2ccc(F)cc2)CC1,outcome,[2],inactive
same,outcome,[1],inactive
[F][Sn]([c]1ccccc1)([c]1ccccc1)[c]1ccccc1,outcome,[2],inactive
C=CC(=O)OCC(COC(=O)C=C)(COC(=O)C=C)COC(=O)C=C,outcome,[1],inactive
CCCCCCCCCCCCCCC(Br)C(=O)O (centres undefined),outcome,[1],inactive
O=C(CCl)Nc1ccccc1,outcome,[2],inactive
same,outcome,[3],inactive
same,outcome,[4],inactive
same,AC50,[8],28.2 µM (active)
same,outcome,[6],inactive
CCCCC(CC)C(=O)Cl (centres undefined),outcome,[1],inactive
CC(C)O.CC(C)O.OCCN(CCO)CCO.OCCN(CCO)CCO.[Ti],AC50,[9],25 µM (active)
CC(C)[C@@H](Nc1ccc(C(F)(F)F)cc1Cl)C(=O)OC(C#N)c1cccc(Oc2ccccc2)c1 (some centres undefined),outcome,[2],inactive
same,outcome,[1],inactive
CCC[CH2][Sn]([Cl])([Cl])[CH2]CCC,outcome,[1],inactive
same,outcome,[3],inactive
same,outcome,[4],inactive
same,outcome,[5],inactive
same,outcome,[6],inactive
same,outcome,[10],inactive
same,AC50,[11],38 µM (active)
same,AC50,[7],3.88 µM (active)
O=S1OC[C@@H]2[C@H](CO1)[C@]1(Cl)C(Cl)=C(Cl)[C@@]2(Cl)C1(Cl)Cl (some centres undefined),outcome,[1],inactive
O=C(O)C1(c2ccc3c(c2)OC[C@H](Cc2ccc(-c4ccccc4)cc2)[C@H]3O)CCCC1,outcome,[12],inactive
same,outcome,[11],inactive
CC(C=O)Cc1ccc2c(c1)OCO2 (centres undefined),outcome,[13],inactive
Clc1cccc(Cl)c1Cl,outcome,[10],inactive
O=C(N[C@H]1CN2CCC1CC2)c1ccc2c(c1)OCCO2,outcome,[11],inactive
